Compounds with a hit are over-represented: about 5.3% of the library has one in this group of screens.
FMDV inh: foot and mouth disease virus antiviral activity | FMDV antiviral cell-based qHTS | Potency, µM (series often up to 57.9 µM), for inactives: top-dose activity change, negative = inhibition, most hits filed as inhibitors | actives 1.2% (n = 410,000) | AID 1159524; calls by dose curve; tested in HEK293T cells; note: read-out not given here; nearly all actives have a fitted effect of over 45% in size
HCV inhibitor: HCV inhibition | Huh7.5.1 HCVcc-Cre infection, luciferase reporter, 44 h | Potency, µM (doses to about 41.8 µM), for the others: at the top dose activity change, negative = inhibition, actives largely listed as inhibitors | actives 3.4% (n = 340,000); active = well fitted inhibition curve with a large enough effect; inconclusive = small, poorly fitted or top-dose-only effect, or another doubt; inactive = no such curve, though single readings can be large or run the other way
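1,000 cells/well; 4 h culture; + compound; + HCVcc-Cre (~0.5 moi); 44 h; luciferase substrate, RT 15 min; read 15 sec.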
VACV mCherry inh: vaccinia inhibition (mCherry reporter); Vaccinia virus mCherry reporter infection, fluorescence; Potency, µM (top dose mostly 36.5 µM), without a hit: top-dose activity change, negative = inhibition, hits mostly inhibitors; actives 0.63% (n = 310,000); AID 720579; calls by dose curve; tested in A549 cells; note: nearly all actives have a fitted effect of over 35% in size
Marburg entry inh: inhibitors of Marburg virus binding or cell entry; Marburg virus pseudotyped entry inhibition, cell reporter; Potency, µM (highest dose often 37.8 µM), without a hit: top-dose activity change, negative = inhibition, actives largely listed as inhibitors; actives 1.8% (n = 300,000); calls by dose curve; tested in HEK293 cells
Vaccinia Venus: inhibitors of vaccinia virus (Venus reporter); actives 0.46% (n = 330,000); Vaccinia virus Venus reporter expression, fluorescence; Potency, µM (series often up to 36.5 µM), without a hit: top-dose activity change, negative = inhibition, most hits filed as inhibitors; calls by dose curve; tested in A549 cells; note: nearly all actives have a fitted effect of over 30% in size
LASV entry inh: blocks Lassa virus binding to or entry into cells. Lassa virus pseudotype entry inhibition, cell reporter. Potency, µM (top dose mostly 37.9 µM), without a hit: at the highest dose activity change, negative = inhibition, most hits filed as inhibitors. actives 1.2% (n = 300,000). AID 540256; calls by dose curve; tested in HEK293 cells; note: nearly all actives have a fitted effect of over 50% in size
The depositor's hits bear a star; i = inactive; ? = inconclusive; . = not tested or not shown; ! = not active in a repeat; [ ] = another dose, or the depositor's remark. % is set by controls: 0 for no effect and ±100 for the full control effect; potency is the fitted concentration of half-maximal effect.

SMILES | FMDV inh | HCV inhibitor | VACV mCherry inh | Marburg entry inh | Vaccinia Venus | LASV entry inh
Cc1ccccc1NC(=O)COc1ccc2oc(=O)cc(C)c2c1 | -10% | -21% | i | . | -13% | .
c1ccc(Oc2nc3ccccc3n3cccc23)cc1 | -20% | 10µM* | . | 0% | -27% | -3%
CC1=NNC(=O)/C1=C\c1cn(-c2ccccc2)nc1-c1ccccc1 | 8.9µM* | 11µM* | 10µM* | 4µM* | 10µM* | ?
COc1ccc(COc2cc(-c3cccc(OC)c3)nc3ccc(NC(=O)c4ccccc4)cc23)cc1 | ? | ? | i | -39% | -11% | ?
COc1cccc2cc(-c3nnc(SCC(=O)Nc4nc(C)cs4)n3C)oc12 | -3% | 13µM* | . | ? | . | ?
COc1ccc(NS(=O)(=O)c2ccc(C(=O)N3CCCCCC3)cc2)cc1 | -22% | 14µM* | -19% | ? | -14% | ?
O=C(COc1ccc(Cl)cc1)N(c1ccc(Cl)cc1)C1CN2CCC1CC2 (centres undefined) | 0% | 25µM* | -11% | ? | -27% | ?
CCN(CC)S(=O)(=O)c1ccc2c(c1)c(=O)c(C(=O)N1CCN(c3ccc(F)cc3)CC1)cn2C | 2% | . | -11% | 0%[46.1 µM] | -6% | 1%[46.1 µM]
Cc1ccc(N=Nc2c(C)[nH]n(C(N)=S)c2=O)cc1 | 28% | 2.8µM* | ? | -26%[46.1 µM] | -19% | ?
Cl/C(=C\n1cncn1)c1ccc(Cl)cc1Cl | -13% | . | . | . | . | .
CC(=O)OC[C@H]1O[C@H](C#Cc2ccc(C)cc2C)C=C[C@@H]1OC(C)=O | . | . | . | -2%[14.2 µM] | . | .
O=C(c1cc(-c2ccc(Cl)cc2)on1)N1CCOCC1 | -41% | 3% | . | ? | . | 9.2µM*
CCC1(C2CCN(Cc3ccccn3)CC2)NC(=O)N(CC2COc3ccccc3O2)C1=O (centres undefined) | ? | . | -4% | . | 3% | .
COc1ccccc1C(=O)Nc1ccc(-c2cc(C(F)(F)F)nn2-c2ccccc2)cc1 | ? | . | ? | ? | -28% | -27%[46.1 µM]
Cc1cccc(C)c1NC(=O)C1(C)CSCC(=O)N1CCc1c[nH]c2ccccc12 (centres undefined) | 5% | . | i | . | 2% | .
Cc1cc(=O)c2cc(Br)ccc2n1CC(=O)NCc1ccccc1 | 0% | 13µM* | . | . | . | .
C#C[C@]1(O)CCC2C3CCC4=Cc5oncc5CC4(C)C3CCC21C (some centres undefined) | ? | -20% | -3% | . | -23% | .
COc1ccccc1/C=C/CN1CCCC(CCC(=O)NCc2ccccc2F)C1 (centres undefined) | -13% | -13% | -13% | 6.3µM* | -13% | ?
CC(=O)c1c(C)[nH]c(C(=O)Nc2cccc(S(=O)(=O)N3CCCC3)c2)c1C | 14% | ? | -17% | 2% | -6% | 0%
O=C1CCCCN1CCC(=O)N1CCOc2ccc(C(O)C3CCCCC3)cc2C1 (centres undefined) | -13% | . | -11% | . | -8% | .
Cc1ccsc1/C=C1\CCC(C2CCCC2)C1=O (centres undefined) | -43% | -4% | -12% | 7.9µM* | -11% | ?
COc1cccc(C(=O)COc2cccc(NC(=O)c3cccc([N+](=O)[O-])c3)c2)c1 | 28µM* | 8.9µM* | . | ? | ? | ?
Cc1nc(N2CCN(Cc3ccc4c(c3)OCO4)CC2)c2cc(-c3ccccc3)sc2n1 | -12% | ? | ? | 7.9µM* | -17% | -10%[46.1 µM]
COc1ccc(C2C(C#N)=C(N)Oc3c2ccc2cccnc32)cc1OC (centres undefined) | 3% | -17% | 8.9µM* | ? | ? | ?
CC(NC(=O)c1ccc(Cl)c(S(=O)(=O)N2CCCCCC2)c1)c1cccnc1 (centres undefined) | ? | 13µM* | . | . | . | .
SMILES | FMDV inh | HCV inhibitor | VACV mCherry inh | Marburg entry inh | Vaccinia Venus | LASV entry inh
CNc1ccc(/C=C2\C=Cc3ccccc32)cc1Br | . | . | ? | . | -23% | .
CC(=O)Nc1cccc(-c2csc(Nc3cc(C)ccn3)n2)c1 | . | ? | ? | ? | ? | 6%
COc1cccc(NC(=O)CSc2nc3ccccc3nc2N2CCOCC2)c1 | -19% | ? | i | ? | -15% | 7.1µM*
COc1ccc2[nH]c3c(c2c1)CCN(C(=O)c1cccc(Cl)c1)C3c1ccc(F)cc1 (centres undefined) | -15% | . | ? | 1µM* | 4% | ?
COc1cc2c(cc1OC)C1(Nc3c-2c(-c2ccccc2)nn3-c2ccccc2)C(=O)Nc2ccccc21 (centres undefined) | -29% | 13µM* | -28% | ? | ? | -25%
CCn1c(SCc2nc(-c3cccs3)no2)nnc1-c1c[nH]c2ccccc12 | 22µM* | ? | i | ? | -9% | 20µM*
C[C@H]1C[C@@H](C)O[C@@]2(C1)C(=O)N(Cc1ccccc1C(F)(F)F)c1ccccc12 | . | . | . | -15%[14.2 µM] | . | .
CC(C)c1c(C(=O)NCC2(N3CCOCC3)CCCC2)cnn1-c1nccc(-c2cccs2)n1 | 8% | . | -13% | . | -8% | .
O=Cc1c(Cl)nc2ccccn2c1=O | -19% | 10µM* | -24% | ? | -13% | ?
Cc1ccccc1NC1=C/C(=N\S(=O)(=O)c2cccs2)c2ccccc2C1=O | 10µM* | 3.5µM* | . | 3.7µM* | . | ?
COC(=O)c1cnn(-c2ccc(C(=O)Nc3cccc(C(C)=O)c3)cc2)c1N | -8% | . | -3% | . | -10% | 21%[46.1 µM]
COc1ccc(C)cc1N(C(=O)c1ccco1)C(C(=O)NC1CCCC1)c1cc(OC)c(OC)c(OC)c1 (centres undefined) | -1% | 4% | ? | ? | 0% | -6%
O=C(NCc1ccncc1)c1cnn(-c2ncc3c(n2)-c2ccccc2CC3)c1C1CC1 | -11% | . | i | . | -8% | .
O=C(Nc1ccc(OC(F)F)c(Cl)c1)C(c1ccccc1)c1ccccc1 | 40µM* | ? | . | . | . | .
CCOC(=O)C1CCCN(C(=O)c2ccccc2NS(=O)(=O)c2ccc(F)cc2)C1 (centres undefined) | -6% | 7% | i | -5%[46.1 µM] | 1% | 1%[46.1 µM]
O=S(=O)(Nc1cc2nc3ccccc3nc2n1Cc1ccccc1)c1ccc(Cl)cc1 | 12% | ? | i | ? | -4% | 7.3µM*!
Cc1ccn2c(Nc3c(C)cccc3C)c(-c3ccc(Cl)s3)nc2c1 | ? | . | -16% | -26%[46.1 µM] | -11% | -5%[46.1 µM]
c1cnc2ccc(-c3ccc4ncccc4c3)cc2c1 | -25% | -10% | -20% | ? | -26% | 4.5µM*
O=C(/C=C/c1ccc2c(c1)OCO2)Nc1nc(-c2ccc(F)cc2F)cs1 | . | -15% | . | 3% | . | 18%
Cc1ccc(C(=O)Nc2ncc(Cc3ccc(SC(F)F)cc3)s2)cc1 | -27% | 10µM* | -25% | -25% | ? | ?
